Results from PubChem BioAssay (NCATS).
Results filed as inconclusive are left out. The source made the active and inactive calls. Calls come from the whole dose curve; as a rule, active = well fitted curve in the direction sought with a large enough effect; inconclusive = small, poorly fitted or top-dose-only effect, or another doubt; inactive = no such curve, though single readings can be large; an effect the other way counts as inactive or inconclusive.

Experiments:
[1] = qHTS of pediatric cancer cell lines to identify multiple opportunities for drug repurposing: Primary screen for TC32 cells (AID 1347089); note: nearly all actives have a fitted effect of over 60% in size; note: potency is the fitted concentration of half-maximal effect; for activity change, negative = cytotoxic: % is set by controls: 0 for no effect and ±100 for the full control effect
Summary of the method: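 Luminescent ATP read-out (CellTiter-Glo) of metabolically active TC32 cells after 48 h exposure. Concentration-response curves came from 11-point (MIPE, 0.78 nM–46 µM) or 8-point (NPC, 0.59 nM–46 µM) primary titrations; follow-up used 11 points.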

[2] = qHTS of pediatric cancer cell lines to identify multiple opportunities for drug repurposing: Primary screen for DAOY cells (AID 1347090);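 note: series mostly up to about 46 µM; plate controls were DMSO for no effect and bortezomib for full effect; nearly all actives have a fitted effect of over 55% in size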
Summary of the method: (§1)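 Cell viability, CellTiter-Glo luminescence; 500-1,000 cells/well, 8- or 11-point titration, 48 h compound exposure at 37 degrees C, 5% CO2. Controls: DMSO neutral, bortezomib 2.3 µM final as positive.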

[3] = qHTS of pediatric cancer cell lines to identify multiple opportunities for drug repurposing: Primary screen for SJ-GBM2 cells (AID 1347091); note: potency is the fitted concentration of half-maximal effect;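 for activity change, negative = cytotoxic: plate controls were DMSO neutral control for no effect and bortezomib for full effect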
Summary of the method: as §1

[4] = qHTS of pediatric cancer cell lines to identify multiple opportunities for drug repurposing: Primary screen for BT-37 cells (AID 1347094); note: potency is the fitted concentration of half-maximal effect;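 for activity change, negative = cytotoxic: series mostly up to about 57 µM; plate controls were DMSO for no effect and bortezomib for full effect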
Summary of the method: (§2)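 Primary screen of approved and investigational compounds on cells in growth media at 37 degrees C, 5% CO2. MIPE set at 11-point and NPC set at 8-point dilutions; viability scored by ATP-based luminescence at 48 hours.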

[5] = qHTS of pediatric cancer cell lines to identify multiple opportunities for drug repurposing: Primary screen for NB-EBc1 cells (AID 1347095);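 note: plate controls were DMSO neutral control for no effect and bortezomib for full effect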
Summary of the method: as §2

[6] = qHTS of pediatric cancer cell lines to identify multiple opportunities for drug repurposing: Primary screen for SK-N-SH cells (AID 1347098); note: nearly all actives have a fitted effect of over 65% in size; note: potency is the fitted concentration of half-maximal effect; for activity change, negative = cytotoxic: % is set by controls: 0 for no effect and ±100 for the full control effect
Summary of the method: (§3)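 Cells (500-1,000/well) rested 5 h, then received compounds for 48 h; metabolically active cells were measured by CellTiter-Glo luminescence. Final concentrations spanned up to 46 µM (MIPE, 11-point) or 0.59 nM-46 µM (NPC, 8-point) in primary screens, 11-point in follow-ups.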

[7] = qHTS of pediatric cancer cell lines to identify multiple opportunities for drug repurposing: Primary screen for NB1643 cells (AID 1347099);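 note: plate controls were DMSO neutral control for no effect and bortezomib positive control for full effect; nearly all actives have a fitted effect of over 50% in size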
Summary of the method: as §2

[8] = qHTS of pediatric cancer cell lines to identify multiple opportunities for drug repurposing: Primary screen for LAN-5 cells (AID 1347100); note: potency is the fitted concentration of half-maximal effect;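 for activity change, negative = cytotoxic: plate controls were DMSO neutral control for no effect and bortezomib positive control for full effect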
Summary of the method: as §3

[9] = qHTS of pediatric cancer cell lines to identify multiple opportunities for drug repurposing: Primary screen for Rh18 cells (AID 1347102); note: % is set by controls: 0 for no effect and ±100 for the full control effect; nearly all actives have a fitted effect of over 65% in size
Summary of the method: as §3

[10] = qHTS of pediatric cancer cell lines to identify multiple opportunities for drug repurposing: Primary screen for RD cells (AID 1347104); note: nearly all actives have a fitted effect of over 55% in size; note: potency is the fitted concentration of half-maximal effect;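 for activity change, negative = cytotoxic: plate controls were DMSO for no effect and bortezomib for full effect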
Summary of the method: as §2

[11] = qHTS of pediatric cancer cell lines to identify multiple opportunities for drug repurposing: Primary screen for MG 63 (6-TG R) cells (AID 1347105); note: nearly all actives have a fitted effect of over 50% in size; note: potency is the fitted concentration of half-maximal effect; for activity change, negative = cytotoxic: % is set by controls: 0 for no effect and ±100 for the full control effect
Summary of the method: as §2

[12] = qHTS of pediatric cancer cell lines to identify multiple opportunities for drug repurposing: Primary screen for control Hh wild type fibroblast cells (AID 1347106);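 note: series mostly up to about 46 µM; % is set by controls: 0 for no effect and ±100 for the full control effect; a drop in luminescence marks cytotoxicity and a rise apparent proliferation; nearly all actives have a fitted effect of over 55% in size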
Summary of the method: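 Cells (500-1,000/well) in growth media were settled 5 h at 37 degrees C, then given compounds for 48 h. Viability was read as CellTiter-Glo luminescence. Primary runs used MIPE at 11 points (0.78 nM-46 µM) and NPC at 8 points (0.59 nM-46 µM); follow-ups used 11 points.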

[13] = qHTS of pediatric cancer cell lines to identify multiple opportunities for drug repurposing: Primary screen for A673 cells (AID 1347092); note: nearly all actives have a fitted effect of over 45% in size; note: potency is the fitted concentration of half-maximal effect; for activity change, negative = cytotoxic: % is set by controls: 0 for no effect and ±100 for the full control effect
Summary of the method: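 Cell viability of A673 measured by CellTiter-Glo ATP luminescence after 48 hours compound exposure. Dilution series spanned 0.78 nM to 46 µM (MIPE, 11-point) or 0.59 nM to 46 µM (NPC, 8-point); bortezomib 2.3 uM positive control.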

[14] = qHTS of pediatric cancer cell lines to identify multiple opportunities for drug repurposing: Primary screen for U-2 OS cells (AID 1347096); note: nearly all actives have a fitted effect of over 50% in size; note: potency is the fitted concentration of half-maximal effect;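 for activity change, negative = cytotoxic: plate controls were DMSO wells for no effect and bortezomib positive control wells for full effect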
Summary of the method: as §3

[15] = qHTS of pediatric cancer cell lines to identify multiple opportunities for drug repurposing: Primary screen for Saos-2 cells (AID 1347097); note: nearly all actives have a fitted effect of over 40% in size; note: potency is the fitted concentration of half-maximal effect
Summary of the method: as §2

[16] = qHTS of pediatric cancer cell lines to identify multiple opportunities for drug repurposing: Primary screen for BT-12 cells (AID 1347101); note: nearly all actives have a fitted effect of over 25% in size; note: potency is the fitted concentration of half-maximal effect;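 for activity change, negative = cytotoxic: plate controls were DMSO for no effect and bortezomib positive control for full effect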
Summary of the method: as §3

[17] = qHTS of pediatric cancer cell lines to identify multiple opportunities for drug repurposing: Primary screen for OHS-50 cells (AID 1347103); note: nearly all actives have a fitted effect of over 40% in size; note: potency is the fitted concentration of half-maximal effect;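 for activity change, negative = cytotoxic: plate controls were DMSO neutral control for no effect and bortezomib positive control for full effect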
Summary of the method: as §3

[18] = qHTS of pediatric cancer cell lines to identify multiple opportunities for drug repurposing: Primary screen for SK-N-MC cells (AID 1347093); note: potency is the fitted concentration of half-maximal effect;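 for activity change, negative = cytotoxic: series mostly up to about 46 µM; plate controls were DMSO neutral control for no effect and bortezomib for full effect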
Summary of the method: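 Metabolically active cells were quantified by ATP-dependent luminescence (CellTiter-Glo, 15 min at room temperature) following 48 h treatment. Cells had been plated at 500-1,000 per well and settled for 5 h beforehand.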

O=C(CCCN1CCN(c2ccccn2)CC1)c1ccc(F)cc1
inactive: Potency [1] | Potency [2] | Potency [3] | Potency [4] | Potency [5] | Potency [6] | Potency [7] | Potency [8] | Potency [9] | Potency [10] | Potency [11] | outcome [12]

Cc1ncc(COP(=O)(O)O)c(C=O)c1O
inactive: Potency [1] | Potency [2] | Potency [3] | Potency [13] | Potency [4] | Potency [5] | Potency [14] | Potency [15] | Potency [6] | Potency [16] | Potency [9] | Potency [17] | Potency [10] | Potency [11] | outcome [12]

CC1(C)S[C@@H]2[C@H](NC(=O)Cc3ccccc3)C(=O)N2[C@H]1C(=O)O (tested in a mixture with another compound)
inactive: Potency [1] | Potency [2] | Potency [3] | Potency [13] | Potency [4] | Potency [5] | Potency [14] | Potency [15] | Potency [6] | Potency [8] | Potency [16] | Potency [17] | Potency [10] | Potency [11] | outcome [12]

O=C(O)[C@@H]1CSCN1
inactive: Potency [1] | Potency [2] | Potency [13] | Potency [18] | Potency [4] | Potency [5] | Potency [14] | Potency [6] | Potency [7] | Potency [8] | Potency [16] | Potency [9] | Potency [17] | Potency [10] | Potency [11] | outcome [12]

OCCN1CCN(CCCN2c3ccccc3Sc3ccc(Cl)cc32)CC1
active: Potency [3] 21.1 µM | Potency [13] 21.1 µM | Potency [15] 11.9 µM | Potency [6] 8.64 µM | Potency [8] 23.7 µM | Potency [17] 24.6 µM
inactive: Potency [14]

NCCNCCNCCN
inactive: Potency [1] | Potency [2] | Potency [13] | Potency [4] | Potency [5] | Potency [14] | Potency [15] | Potency [6] | Potency [7] | Potency [8] | Potency [16] | Potency [9] | Potency [17] | Potency [10] | Potency [11] | outcome [12]

CN1[C@@H]2CC(OC(=O)[C@H](CO)c3ccccc3)C[C@H]1[C@@H]1O[C@@H]12 (some centres undefined)
inactive: Potency [1] | Potency [3] | Potency [13] | Potency [4] | Potency [5] | Potency [14] | Potency [15] | Potency [6] | Potency [7] | Potency [8] | Potency [16] | Potency [9] | Potency [17] | Potency [11] | outcome [12]

NS(=O)(=O)c1cc2c(cc1Cl)NC(CSCc1ccccc1)=NS2(=O)=O
inactive: Potency [1] | Potency [2] | Potency [13] | Potency [18] | Potency [4] | Potency [5] | Potency [14] | Potency [6] | Potency [7] | Potency [8] | Potency [16] | Potency [17] | Potency [11] | outcome [12]

Cc1c(Cl)cccc1Nc1ccccc1C(=O)O
active: Potency [18] 18.8 µM
inactive: Potency [1] | Potency [2] | Potency [13] | Potency [4] | Potency [14] | Potency [6] | Potency [16] | Potency [9] | Potency [17] | Potency [10] | Potency [11] | outcome [12]

NC(N)=NCCC[C@H](N)C(=O)O
inactive: activity change, negative = cytotoxic [1] 3.73% [at 4.81 µM] | activity change, negative = cytotoxic [2] -2.71% [at 4.84 µM] | activity change, negative = cytotoxic [13] 0.848% [at 4.84 µM] | activity change, negative = cytotoxic [4] 4.21% [at 6.03 µM] | activity change, negative = cytotoxic [5] 12% [at 4.84 µM] | activity change, negative = cytotoxic [14] 2.69% [at 4.84 µM] | activity change, negative = cytotoxic [6] -0.158% [at 6 µM] | activity change, negative = cytotoxic [7] 7.96% [at 4.84 µM] | activity change, negative = cytotoxic [8] 8.53% [at 4.84 µM] | activity change, negative = cytotoxic [16] 1.23% [at 6.03 µM] | activity change, negative = cytotoxic [17] -1.99% [at 6.18 µM] | activity change, negative = cytotoxic [10] 2.4% [at 4.84 µM] | activity change, negative = cytotoxic [11] -20.2% [at 4.84 µM] | activity change, negative = cytotoxic [12] 15% [at 4.84 µM]

[Cl][In]([Cl])[Cl]
active: Potency [15] 8.63 µM | Potency [17] 25.2 µM
inactive: Potency [2] | Potency [5] | Potency [14] | Potency [6] | Potency [7] | Potency [8] | Potency [16] | Potency [9] | Potency [11] | outcome [12]

COc1ccc2cc1Oc1ccc(cc1)C[C@H]1c3c(cc4c(c3Oc3cc5c(cc3OC)CCN(C)[C@@H]5C2)OCO4)CCN1C
active: Potency [13] 13.3 µM | Potency [4] 17.4 µM | Potency [6] 12.2 µM | Potency [16] 24.6 µM | Potency [17] 15.5 µM | Potency [10] 23.7 µM
inactive: Potency [2] | Potency [7]

CCN(CC)CCNC(=O)c1c(C)[nH]c(/C=C2\C(=O)Nc3ccc(F)cc32)c1C
inactive: Potency [6]
active: Potency [1] 8.36 µM | Potency [3] 11.9 µM | Potency [13] 10.6 µM | Potency [4] 17.4 µM | Potency [14] 21.1 µM | Potency [15] 21.1 µM | Potency [8] 11.9 µM | Potency [16] 21.9 µM | Potency [17] 1.23 µM | Potency [10] 15 µM | Potency [11] 21.1 µM

Cc1cccc(Nc2cc(Cl)nc(SCC(=O)O)n2)c1C
inactive: Potency [1] | Potency [2] | Potency [13] | Potency [18] | Potency [4] | Potency [5] | Potency [14] | Potency [15] | Potency [6] | Potency [16] | Potency [9] | Potency [17] | Potency [10] | Potency [11] | outcome [12]
